# The full list was thinned out, with the strongest signals kept by preference.
# B1: a L Fucosidase (Thermotoga maritima) (protein)
# chain: MASMKPRYKPDWESLREHTVPKWFDKAKFGIFIHWGIYSVPGWATPTGELGKVPMDAWFFQNPYAEWYENSLRIKESPTWEYHVKTYGENFEYEKFADLFTAEKWDPQEWADLFKKAGAKYVIPTTKHHDGFCLWGTKYTDFNSVKRGPKRDLVGDLAKAVREAGLRFGVYYSGGLDWRFTTEPIRYPEDLSYIRPNTYEYADYAYKQVMELVDLYLPDVLWNNMGWPEKGKEDLKYLFAYYYNKHPEGSVNDRWGVPHWDFKTAEYHVNYPGDLPGYKWEFTRGIGLSFGYNRNEGPEHMLSVEQLVYTLVDVVSKGGNLLLNVGPKGDGTIPDLQKERLLGLGEWLRKYGDAIYGTSVWERCCAKTEDGTEIRFTRKCNRIFVIFLGIPTGEKIVIEDLNLSAGTVRHFLTGERLSFKNVGKNLEITVPKKLLETDSITLVLEAVEE
# Experiments:
# Assay in all cases: glycan array binding signal (z-score within array); higher = stronger binding
# Conditions in all cases: glycan notation: IUPAC condensed, linker removed; mutation: D224N
# [1] = molecular target: Fuc(a1-2)Gal(b1-3)GlcNAc(b1-2)Man(a1-3)[Fuc(a1-2)Gal(b1-3)GlcNAc(b1-2)Man(a1-6)]Man(b1-4)GlcNAc(b1-4)GlcNAc
# Outline: (§1)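 Glycan array data were curated from 3228 arrays in the Consortium for Functional Glycomics database and kept only where the protein sequence was available. Glycan names were converted to IUPAC-condensed notation, and columns mapping to the same glycan were averaged. The binding signal is a within-array Z-score, averaged across arrays of the same protein sequence at different concentrations or buffers and across linkers. Negative Z-scores can be read as non-binding.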
# [2] = molecular target: Fuc(a1-2)Gal(b1-3)GlcNAc(b1-3)[Neu5Ac(a2-6)Gal(b1-4)GlcNAc(b1-6)]Gal(b1-4)Glc
# Outline: as §1
# [3] = molecular target: Fuc(a1-2)Gal(b1-3)GlcNAc6S
# Outline: as §1
# [4] = molecular target: Fuc(a1-2)Gal(b1-4)GlcNAc(b1-3)GalNAc
# Outline: as §1
# [5] = molecular target: Fuc(a1-2)Gal(b1-4)GlcNAc(b1-3)[Fuc(a1-2)Gal(b1-4)GlcNAc(b1-6)]GalNAc
# Outline: as §1
# [6] = molecular target: Fuc(a1-2)[Gal(a1-3)]Gal(b1-3)GalNAc
# Outline: as §1
# [7] = molecular target: Fuc(a1-2)[GalNAc(a1-3)]Gal(b1-3)GlcNAc
# Outline: as §1
# [8] = molecular target: Fuc(a1-2)[GalNAc(a1-3)]Gal(b1-4)GlcNAc(b1-3)Gal(b1-4)GlcNAc(b1-3)Gal(b1-4)GlcNAc
# Outline: as §1
# [9] = molecular target: Fuc(a1-3)[Gal(b1-4)]Glc6S
# Outline: as §1
# [10] = molecular target: Fuc(a1-3)[Gal(b1-4)]GlcNAc(b1-2)Man(a1-3)[Fuc(a1-3)[Gal(b1-4)]GlcNAc(b1-2)Man(a1-6)]Man(b1-4)GlcNAc(b1-4)[Fuc(a1-6)]GlcNAc
# Outline: as §1
# [11] = molecular target: Fuc(a1-3)[Gal(b1-4)]GlcNAc(b1-3)Gal(b1-4)[Fuc(a1-3)]GlcNAc(b1-3)Gal(b1-4)[Fuc(a1-3)]GlcNAc
# Outline: as §1
# [12] = molecular target: Fuc(a1-3)[Gal(b1-4)]GlcNAc(b1-6)GalNAc
# Outline: as §1
# Gal(a1-2)Gal = molecular target: Gal(a1-2)Gal
# Outline: as §1
# Gal(a1-3)GalNAc = molecular target: Gal(a1-3)GalNAc
# Outline: as §1
# Gal(b1-3)GlcNAc(b1-2)Man = molecular target: Gal(b1-3)GlcNAc(b1-2)Man
# Outline: as §1
# [13] = molecular target: Gal(b1-3)GlcNAc(b1-3)Gal(b1-4)GlcNAc(b1-6)[Gal(b1-3)GlcNAc(b1-3)]Gal(b1-4)Glc
# Outline: as §1
# [14] = molecular target: Gal(b1-4)GlcNAc(b1-3)Gal(b1-4)GlcNAc(b1-2)[Gal(b1-4)GlcNAc(b1-3)Gal(b1-4)GlcNAc(b1-6)]Man(a1-6)[Gal(b1-4)GlcNAc(b1-3)Gal(b1-4)GlcNAc(b1-2)Man(a1-3)]Man(b1-4)GlcNAc(b1-4)GlcNAc
# Outline: as §1
# [15] = molecular target: Gal(b1-4)GlcNAc(b1-3)Gal(b1-4)GlcNAc(b1-3)Gal(b1-4)GlcNAc(b1-3)Gal(b1-4)GlcNAc(b1-2)Man(a1-3)[Gal(b1-4)GlcNAc(b1-3)Gal(b1-4)GlcNAc(b1-3)Gal(b1-4)GlcNAc(b1-3)Gal(b1-4)GlcNAc(b1-2)Man(a1-6)]Man(b1-4)GlcNAc(b1-4)[Fuc(a1-6)]GlcNAc
# Outline: as §1
# [16] = molecular target: Gal(b1-4)GlcNAc(b1-3)Gal(b1-4)GlcNAc(b1-3)Gal(b1-4)GlcNAc(b1-3)Gal(b1-4)GlcNAc(b1-3)Gal(b1-4)GlcNAc(b1-2)Man(a1-3)[Gal(b1-4)GlcNAc(b1-3)Gal(b1-4)GlcNAc(b1-3)Gal(b1-4)GlcNAc(b1-3)Gal(b1-4)GlcNAc(b1-3)Gal(b1-4)GlcNAc(b1-2)Man(a1-6)]Man(b1-4)GlcNAc(b1-4)GlcNAc
# Outline: as §1
# [17] = molecular target: Gal3S(b1-4)[Fuc(a1-3)]Glc6S
# Outline: as §1
# Gal3S6S(b1-4)GlcNAc = molecular target: Gal3S6S(b1-4)GlcNAc
# Outline: as §1
# Gal6S(b1-4)Glc6S = molecular target: Gal6S(b1-4)Glc6S
# Outline: as §1
# [18] = molecular target: Glc(a1-4)Glc(a1-4)Glc(a1-4)Glc
# Outline: as §1
# [19] = molecular target: GlcNAc(a1-4)Gal(b1-4)GlcNAc
# Outline: as §1
# [20] = molecular target: GlcNAc(a1-4)Gal(b1-4)GlcNAc(b1-3)Gal(b1-4)GlcNAc(b1-3)Gal(b1-4)GlcNAc
# Outline: as §1
# [21] = molecular target: GlcNAc(a1-4)Gal(b1-4)GlcNAc(b1-3)Gal(b1-4)[Fuc(a1-3)]GlcNAc(b1-3)Gal(b1-4)[Fuc(a1-3)]GlcNAc
# Outline: as §1
# [22] = molecular target: GlcNAc(b1-3)Gal(b1-4)GlcNAc(b1-3)Gal(b1-4)GlcNAc(b1-2)Man(a1-3)[GlcNAc(b1-3)Gal(b1-4)GlcNAc(b1-3)Gal(b1-4)GlcNAc(b1-2)Man(a1-6)]Man(b1-4)GlcNAc(b1-4)GlcNAc
# Outline: as §1
# [23] = molecular target: GlcNAc(b1-3)Gal(b1-4)GlcNAc(b1-3)Gal(b1-4)GlcNAc(b1-2)[GlcNAc(b1-3)Gal(b1-4)GlcNAc(b1-3)Gal(b1-4)GlcNAc(b1-6)]Man(a1-6)[GlcNAc(b1-3)Gal(b1-4)GlcNAc(b1-3)Gal(b1-4)GlcNAc(b1-2)Man(a1-3)]Man(b1-4)GlcNAc(b1-4)[Fuc(a1-6)]GlcNAc
# Outline: as §1
# [24] = molecular target: GlcNAc(b1-3)Gal(b1-4)GlcNAc(b1-3)Gal(b1-4)GlcNAc(b1-3)Gal(b1-4)GlcNAc(b1-2)Man(a1-3)[GlcNAc(b1-3)Gal(b1-4)GlcNAc(b1-3)Gal(b1-4)GlcNAc(b1-3)Gal(b1-4)GlcNAc(b1-2)Man(a1-6)]Man(b1-4)GlcNAc(b1-4)[Fuc(a1-6)]GlcNAc
# Outline: as §1
# [25] = molecular target: GlcNAc(b1-3)Gal(b1-4)GlcNAc(b1-3)Gal(b1-4)GlcNAc(b1-3)Gal(b1-4)GlcNAc(b1-3)Gal(b1-4)GlcNAc(b1-2)Man(a1-3)[GlcNAc(b1-3)Gal(b1-4)GlcNAc(b1-3)Gal(b1-4)GlcNAc(b1-3)Gal(b1-4)GlcNAc(b1-3)Gal(b1-4)GlcNAc(b1-2)Man(a1-6)]Man(b1-4)GlcNAc(b1-4)GlcNAc
# Outline: as §1
# [26] = molecular target: GlcNAc(b1-3)Gal(b1-4)GlcNAc(b1-6)[GlcNAc(b1-3)Gal(b1-3)]GalNAc
# Outline: as §1
# [27] = molecular target: GlcNAc(b1-4)[GlcNAc(b1-6)]GalNAc
# Outline: as §1
# [28] = molecular target: Kdn(a2-3)Gal(b1-4)[Fuc(a1-3)]GlcNAc
# Outline: as §1
# [29] = molecular target: Man(a1-2)Man(a1-2)Man(a1-6)[Man(a1-3)]Man
# Outline: as §1
# Man(a1-3)[Man(a1-6)]Man = molecular target: Man(a1-3)[Man(a1-6)]Man
# Outline: as §1
# [30] = molecular target: Man(a1-3)[Man(a1-6)]Man(a1-6)[Man(a1-3)]Man
# Outline: as §1
# [31] = molecular target: Neu5Ac(a2-3)Gal(b1-4)GlcNAc(b1-3)Gal
# Outline: as §1
# [32] = molecular target: Neu5Ac(a2-3)Gal(b1-4)GlcNAc(b1-3)Gal(b1-4)[Fuc(a1-3)]GlcNAc
# Outline: as §1
# [33] = molecular target: Neu5Ac(a2-3)Gal(b1-4)GlcNAc(b1-3)[Neu5Ac(a2-3)Gal(b1-4)GlcNAc(b1-6)]GalNAc
# Outline: as §1
# [34] = molecular target: Neu5Ac(a2-3)Gal(b1-4)[Fuc(a1-3)]GlcNAc(b1-3)Gal(b1-4)GlcNAc
# Outline: as §1
# [35] = molecular target: Neu5Ac(a2-3)Gal(b1-4)[Fuc(a1-3)]GlcNAc(b1-6)[Neu5Ac(a2-3)Gal(b1-3)]GalNAc
# Outline: as §1
# [36] = molecular target: Neu5Ac(a2-3)Gal6S(b1-4)[Fuc(a1-3)]GlcNAc
# Outline: as §1
# [37] = molecular target: Neu5Ac(a2-6)Gal(b1-4)GlcNAc(b1-2)Man(a1-3)Man(b1-4)GlcNAc(b1-4)GlcNAc
# Outline: as §1
# [38] = molecular target: Neu5Ac(a2-6)Gal(b1-4)GlcNAc(b1-2)Man(a1-6)[Man(a1-3)]Man(b1-4)GlcNAc(b1-4)GlcNAc
# Outline: as §1
# [39] = molecular target: Neu5Ac(a2-6)Gal(b1-4)GlcNAc(b1-3)Gal(b1-4)GlcNAc(b1-2)Man(a1-3)[Neu5Ac(a2-6)Gal(b1-4)GlcNAc(b1-3)Gal(b1-4)GlcNAc(b1-2)Man(a1-6)]GalNAc
# Outline: as §1
# [40] = molecular target: Neu5Ac(a2-6)Gal(b1-4)GlcNAc(b1-3)Gal(b1-4)GlcNAc(b1-3)Gal(b1-4)GlcNAc(b1-2)Man(a1-3)[Neu5Ac(a2-6)Gal(b1-4)GlcNAc(b1-3)Gal(b1-4)GlcNAc(b1-3)Gal(b1-4)GlcNAc(b1-2)Man(a1-6)]GalNAc
# Outline: as §1
# [41] = molecular target: Neu5Ac(a2-6)Gal(b1-4)GlcNAc(b1-3)GalNAc
# Outline: as §1
# [42] = molecular target: Neu5Ac(a2-8)Neu5Ac(a2-3)Gal(b1-4)Glc
# Outline: as §1
# [43] = molecular target: Neu5Ac(a2-8)Neu5Ac(a2-8)Neu5Ac(a2-3)Gal(b1-4)Glc
# Outline: as §1
# [44] = molecular target: Neu5Ac(a2-8)Neu5Ac(a2-8)Neu5Ac(a2-3)[GalNAc(b1-4)]Gal(b1-4)Glc
# Outline: as §1
binder,measurement,setting,value
B1,glycan array binding signal (z-score),[1],0.227
same,glycan array binding signal (z-score),[2],-0.742
same,glycan array binding signal (z-score),[3],-0.396
same,glycan array binding signal (z-score),[4],0.144
same,glycan array binding signal (z-score),[5],0.657
same,glycan array binding signal (z-score),[6],-0.35
same,glycan array binding signal (z-score),[7],2.8
same,glycan array binding signal (z-score),[8],0.201
same,glycan array binding signal (z-score),[9],2.33
same,glycan array binding signal (z-score),[10],1.05
same,glycan array binding signal (z-score),[11],0.062
same,glycan array binding signal (z-score),[12],-0.2
same,glycan array binding signal (z-score),Gal(a1-2)Gal,-0.446
same,glycan array binding signal (z-score),Gal(a1-3)GalNAc,-0.41
same,glycan array binding signal (z-score),Gal(b1-3)GlcNAc(b1-2)Man,0.366
same,glycan array binding signal (z-score),[13],-0.509
same,glycan array binding signal (z-score),[14],1.93
same,glycan array binding signal (z-score),[15],0.731
same,glycan array binding signal (z-score),[16],0.594
same,glycan array binding signal (z-score),[17],0.443
same,glycan array binding signal (z-score),Gal3S6S(b1-4)GlcNAc,1.33
same,glycan array binding signal (z-score),Gal6S(b1-4)Glc6S,-0.426
same,glycan array binding signal (z-score),[18],2.84
same,glycan array binding signal (z-score),[19],-0.293
same,glycan array binding signal (z-score),[20],0.079
same,glycan array binding signal (z-score),[21],0.08
same,glycan array binding signal (z-score),[22],0.079
same,glycan array binding signal (z-score),[23],0.296
same,glycan array binding signal (z-score),[24],3.94
same,glycan array binding signal (z-score),[25],-0.204
same,glycan array binding signal (z-score),[26],1.65
same,glycan array binding signal (z-score),[27],-0.289
same,glycan array binding signal (z-score),[28],0.051
same,glycan array binding signal (z-score),[29],-0.125
same,glycan array binding signal (z-score),Man(a1-3)[Man(a1-6)]Man,0.332
same,glycan array binding signal (z-score),[30],0.223
same,glycan array binding signal (z-score),[31],-0.187
same,glycan array binding signal (z-score),[32],1.75
same,glycan array binding signal (z-score),[33],0.483
same,glycan array binding signal (z-score),[34],1.9
same,glycan array binding signal (z-score),[35],2.83
same,glycan array binding signal (z-score),[36],-0.732
same,glycan array binding signal (z-score),[37],1.99
same,glycan array binding signal (z-score),[38],0.081
same,glycan array binding signal (z-score),[39],2.02
same,glycan array binding signal (z-score),[40],10.5
same,glycan array binding signal (z-score),[41],1.83
same,glycan array binding signal (z-score),[42],-0.893
same,glycan array binding signal (z-score),[43],0.654
same,glycan array binding signal (z-score),[44],0.362

# Reference: the supplement of paper PMC8728848
